PubChem BioAssay (Tox21)
Several values for one entry are separate records, joined by “and”; a condition that tells them apart may be missing. Identical values can stand only once. Inconclusive results are not listed. A call without a number means that no potency is given here. Where a structure was tested more than once in an assay, its records may differ in their call. Activity calls are given as the source filed them. Unless noted, calls follow the shape of the dose curve; as a rule, active = well fitted curve in the direction sought with a large enough effect in the repeat runs; inconclusive = weak or mixed curves; inactive = no such curve, though single readings can be large; an effect the other way counts as inactive or inconclusive.

Columns and labels:
[1] = qHTS assay to test for compound auto fluorescence at 535 nm (green) in HEK293 cells (AID 720680)
[2] = qHTS assay to test for compound auto fluorescence at 460 nm (blue) in HEK293 cell free culture (AID 720681)
Procedure, shortened: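 Blue fluorescence (Ex 405/Em 460 nm, triamterene-equivalent) was read immediately after pin transfer of compound or DMSO into medium (DMEM, 10% FBS) without cells.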

[3] = qHTS assay to test for compound auto fluorescence at 535 nm (green) in HEK293 cell free culture (AID 720682)
Procedure, shortened: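 Using fluorescein as calibrant, autofluorescence was quantified at 485/535 nm in cell-free DMEM containing 10% FBS after pintool addition of compound or vehicle.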

[4] = qHTS assay to test for compound auto fluorescence at 590 nm (red) in HEK293 cell free culture (AID 720683)
Procedure, shortened: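 Red-channel autofluorescence of compounds in culture medium (DMEM, 10% FBS), no cells, measured at 540/590 nm. Rose Bengal sodium is the reference fluorophore for equivalence.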

[5] = qHTS assay to test for compound auto fluorescence at 590 nm (red) in HepG2 cell free culture (AID 720684)
Procedure, shortened: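 Steps: dispense MEM/10% FBS medium, no cells; pin compound or DMSO vehicle; read red channel, Ex/Em 540/590 nm. Output given as Rose Bengal sodium equivalents.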

[6] = qHTS assay to test for compound auto fluorescence at 460 nm (blue) in HepG2 cell free culture (AID 720685)
Procedure, shortened: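 Compound (23 nL) or DMSO pinned into cell-free MEM with 10% FBS; blue fluorescence read at 405/460 nm excitation/emission, expressed as auto-fluorescence equivalency to triamterene.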

[7] = qHTS assay to test for compound auto fluorescence at 535 nm (green) in HepG2 cell free culture (AID 720686)
[8] = qHTS assay to test for compound auto fluorescence at 460 nm (blue) in HepG2 cells (AID 720687)
Procedure, shortened: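 Blue-channel autofluorescence (Ex/Em 405/460 nm, triamterene-equivalent) was measured after 1 hr compound exposure at 37 C, 5% CO2. Cells were HepG2, plated overnight at 37 C in MEM plus 10% FBS.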

[9] = target: Glucocorticoid receptor (Homo sapiens) (UniProt P04150); experiment: qHTS assay to identify small molecule agonists of the glucocorticoid receptor (GR) signaling pathway (AID 720691; active = well fitted activation curve with a large enough effect in the signal ratio in the repeat runs, not every such curve was filed as active; the % refers to the signal ratio; also: potency is read from the fitted curve at half-maximal effect)
Procedure, shortened: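 Agonist mode in a HeLa line carrying a GRE-controlled beta-lactamase reporter. Compounds act for 18 h at 37 C before a 2 h room-temperature FRET substrate step and fluorescence reading.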

[10] = qHTS assay to identify small molecule antagonists of the glucocorticoid receptor (GR) signaling pathway - cell viability counter screen (AID 720693); also: nearly all actives have a fitted effect of over 55% in size
[11] = qHTS assay for identifying genotoxic compounds that show differential cytotoxicity against isogenic chicken DT40 cell lines with known DNA damage response pathways - wild type cell line (AID 743012); also: nearly all actives have a fitted effect of over 60% in size; also: potency is read from the fitted curve at half-maximal effect
Procedure, shortened: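 Cells (DT40 wild type, 300/well) are treated with DMSO-dissolved compounds after a ~0.5 h pre-incubation and kept 40 h at 37 C/5% CO2. Viability is then measured by CellTiter-Glo luminescence following 30 min at room temperature.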

[12] = qHTS assay for identifying genotoxic compounds that show differential cytotoxicity against isogenic chicken DT40 cell lines with known DNA damage response pathways - Rev3 mutant cell line (AID 743014); also: nearly all actives have a fitted effect of over 55% in size; also: potency is read from the fitted curve at half-maximal effect
[13] = qHTS assay for identifying genotoxic compounds that show differential cytotoxicity against isogenic chicken DT40 cell lines with known DNA damage response pathways - Rad54/Ku70 mutant cell line (AID 743015); also: nearly all actives have a fitted effect of over 60% in size; also: potency is read from the fitted curve at half-maximal effect
[14] = qHTS assay to identify small molecule antagonists of the androgen receptor (AR) signaling pathway - cell viability counter screen (AID 743033; also: nearly all actives have a fitted effect of over 45% in size; also: potency is read from the fitted curve at half-maximal effect)
[15] = qHTS assay to identify small molecule antagonists of the androgen receptor (AR) signaling pathway using the MDA cell line - cell viability counter screen (AID 743041; also: nearly all actives have a fitted effect of over 45% in size; also: potency is read from the fitted curve at half-maximal effect)
Procedure, shortened: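 Cells were plated at 3,000 per well and left 5 h. Compounds in DMSO were then pinned in, followed by R1881. After 16 h at 37C, CellTiter-Fluor fluorescence gave viability.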

[16] = target: Androgen receptor (Homo sapiens) (UniProt P10275); experiment: qHTS assay to identify small molecule agonists of the androgen receptor (AR) signaling pathway (AID 743036; active = well fitted activation curve with a large enough effect in the signal ratio in the repeat runs, with a control signal flat, not every such curve was filed as active; the % refers to the signal ratio)
Procedure, shortened: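 In this Tox21 qHTS, 2,000 HEK293 AR-bla cells per well were incubated with compounds for 16 h at 37C and 5% CO2. Fluorescence intensity was recorded 2 h after adding LiveBLAzer B/G FRET substrate at room temperature.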

[17] = target: Androgen receptor (Homo sapiens) (UniProt P10275); experiment: qHTS assay to identify small molecule agonists of the androgen receptor (AR) signaling pathway using the MDA cell line (AID 743040; also: nearly all actives have a fitted effect of over 20% in size)
Procedure, shortened: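 Cells plated, 5 h at 37C/0% CO2; compound or DMSO pinned; 16 h at 37C; ONE-Glo added; luminescence measured after 30 min at room temperature. Reporter line: MDA-kb2 with MMTV-luciferase responsive to AR and GR.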

[18] = target: Androgen receptor (Homo sapiens) (UniProt P10275); experiment: qHTS assay to identify small molecule antagonists of the androgen receptor (AR) signaling pathway using the MDA cell line (AID 743042; also: nearly all actives have a fitted effect of over 55% in size; also: potency is read from the fitted curve at half-maximal effect)
Procedure, shortened: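 Antagonist mode: compounds plus R1881 agonist added to MDA-kb2 AR-luc cells, incubated 16 h at 37C. Luciferase reporter luminescence quantified, with multiplexed CellTiter-Fluor readout for cell viability.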

[19] = target: Glucocorticoid receptor (Homo sapiens) (UniProt P04150); experiment: qHTS assay to identify small molecule antagonists of the glucocorticoid receptor (GR) signaling pathway (AID 720692; active = well fitted inhibition curve with a large enough effect in the signal ratio in the repeat runs, not every such curve was filed as active; the % refers to the signal ratio)
Procedure, shortened: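 Cells plated, rested 4 h at 37 C/5% CO2; compounds in DMSO pin-transferred; dexamethasone added to 5 nM final; 18 h at 37 C; B/G FRET substrate added, 2 h room temperature; fluorescence measured.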

[20] = target: Androgen receptor (Homo sapiens) (UniProt P10275); experiment: qHTS assay to identify small molecule antagonists of the androgen receptor (AR) signaling pathway (AID 743035; active = well fitted inhibition curve with a large enough effect in the signal ratio in the repeat runs, not every such curve was filed as active; the % refers to the signal ratio)
Procedure, shortened: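 Antagonism is scored as loss of R1881-driven beta-lactamase reporter expression in HEK293 cells carrying the reporter under a UAS element, after 16 h co-treatment at 37C and a 2 h room-temperature FRET substrate read.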

Androgen receptor (Homo sapiens), sequence (P10275 whole entry, looked up): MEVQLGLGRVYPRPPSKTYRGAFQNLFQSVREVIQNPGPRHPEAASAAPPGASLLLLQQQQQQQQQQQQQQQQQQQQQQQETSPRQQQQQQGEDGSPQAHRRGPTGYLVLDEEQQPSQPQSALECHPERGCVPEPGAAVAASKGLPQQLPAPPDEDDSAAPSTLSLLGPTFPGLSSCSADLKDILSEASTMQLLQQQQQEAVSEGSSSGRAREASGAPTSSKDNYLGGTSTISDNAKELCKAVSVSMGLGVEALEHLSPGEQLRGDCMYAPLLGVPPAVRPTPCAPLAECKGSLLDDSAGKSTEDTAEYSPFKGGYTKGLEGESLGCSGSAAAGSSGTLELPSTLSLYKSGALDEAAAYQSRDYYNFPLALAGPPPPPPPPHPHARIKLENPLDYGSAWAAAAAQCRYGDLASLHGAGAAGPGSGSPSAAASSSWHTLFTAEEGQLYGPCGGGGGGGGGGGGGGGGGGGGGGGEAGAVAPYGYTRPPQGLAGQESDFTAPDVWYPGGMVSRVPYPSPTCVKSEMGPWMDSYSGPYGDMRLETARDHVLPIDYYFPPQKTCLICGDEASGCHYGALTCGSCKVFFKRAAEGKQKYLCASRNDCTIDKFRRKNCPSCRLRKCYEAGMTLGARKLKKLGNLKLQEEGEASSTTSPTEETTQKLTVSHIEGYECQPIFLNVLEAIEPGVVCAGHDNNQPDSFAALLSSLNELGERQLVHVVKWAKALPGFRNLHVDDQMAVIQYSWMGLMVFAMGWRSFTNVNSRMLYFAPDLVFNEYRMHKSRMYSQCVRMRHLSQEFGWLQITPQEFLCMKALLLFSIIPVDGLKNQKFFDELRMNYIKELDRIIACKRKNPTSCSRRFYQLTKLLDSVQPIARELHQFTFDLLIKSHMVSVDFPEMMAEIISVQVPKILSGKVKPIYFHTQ
Glucocorticoid receptor (Homo sapiens), sequence (P04150 whole entry, looked up): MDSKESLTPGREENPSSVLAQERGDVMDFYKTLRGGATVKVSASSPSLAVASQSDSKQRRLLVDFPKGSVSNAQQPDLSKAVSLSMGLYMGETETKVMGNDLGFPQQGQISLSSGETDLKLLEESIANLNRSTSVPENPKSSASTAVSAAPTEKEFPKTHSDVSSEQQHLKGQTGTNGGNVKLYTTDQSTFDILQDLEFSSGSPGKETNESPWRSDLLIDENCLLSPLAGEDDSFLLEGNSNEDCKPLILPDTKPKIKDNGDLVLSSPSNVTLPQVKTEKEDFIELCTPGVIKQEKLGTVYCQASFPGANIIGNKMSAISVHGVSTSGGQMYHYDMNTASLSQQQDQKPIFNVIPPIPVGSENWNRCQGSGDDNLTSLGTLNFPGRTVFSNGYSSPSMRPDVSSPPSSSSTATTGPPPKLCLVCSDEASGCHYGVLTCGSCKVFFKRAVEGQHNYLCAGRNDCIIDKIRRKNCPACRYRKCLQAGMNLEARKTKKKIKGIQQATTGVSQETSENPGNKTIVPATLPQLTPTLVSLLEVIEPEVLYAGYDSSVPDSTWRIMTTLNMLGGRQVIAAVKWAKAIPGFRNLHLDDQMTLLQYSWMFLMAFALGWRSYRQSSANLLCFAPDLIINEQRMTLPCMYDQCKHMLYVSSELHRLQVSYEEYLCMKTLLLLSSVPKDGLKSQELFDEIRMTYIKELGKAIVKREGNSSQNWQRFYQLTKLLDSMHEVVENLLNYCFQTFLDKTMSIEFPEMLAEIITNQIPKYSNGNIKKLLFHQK

Compound: NCCO
- Potency [1]: inactive
- Potency [2]: inactive
- Potency [3]: inactive
- outcome [4]: inactive
- outcome [5]: inactive
- Potency [6]: inactive
- Potency [7]: inactive
- Potency [8]: inactive
- Potency [9]: inactive
- Potency [10]: inactive
- Potency [11]: inactive
- Potency [12]: inactive and 68.6 µM (active)
- Potency [13]: inactive
- Potency [14]: inactive
- Potency [15]: inactive

Compound: NCCCCCC(=O)O
- fluorescence, % of fluorescein [1]: -0.0215% [at 18.6 µM] (inactive)
- fluorescence, % of fluorescent control [2]: 0.0269% [at 18.6 µM] (inactive)
- activity change [3]: 0.0558% [at 18.6 µM, stronger effect = higher value] (inactive)
- fluorescence, % of fluorescent control [4]: -0.0259% [at 18.6 µM] (inactive)
- fluorescence, % of Rose Bengal [5]: 0.496% [at 18.6 µM] (inactive)
- fluorescence, % of fluorescent control [6]: 0.0102% [at 18.6 µM] (inactive)
- fluorescence, % of fluorescein control [7]: -0.0066% [at 18.6 µM] (inactive)
- fluorescence, % of fluorescent control [8]: -0.0854% [at 18.6 µM] (inactive)
- Potency [9]: inactive
- Potency [10]: inactive
- Potency [11]: inactive
- Potency [13]: inactive
- Potency [14]: inactive
- Potency [15]: inactive

Compound: CCC(C)(C)C(=O)O[C@H]1C[C@@H](C)C=C2C=C[C@H](C)[C@H](CC[C@@H]3C[C@@H](O)CC(=O)O3)[C@H]21
- Potency [1]: inactive
- Potency [2]: inactive
- Potency [3]: inactive
- outcome [4]: inactive
- outcome [5]: inactive
- Potency [6]: inactive
- Potency [7]: inactive
- Potency [8]: inactive
- Potency [9]: 6.44 µM (active) and inactive
- Potency [10]: inactive
- Potency [11]: 2.17 µM (active)
- Potency [12]: 154 nM (active)
- Potency [13]: 1.09 µM (active)
- Potency [14]: inactive
- Potency [15]: inactive

Compound: O=C(O)c1cccc(C(=O)O)c1
- Potency [1]: inactive
- Potency [2]: inactive
- Potency [3]: inactive
- outcome [4]: inactive
- outcome [5]: inactive
- Potency [6]: inactive
- Potency [7]: inactive
- Potency [8]: inactive
- Potency [9]: inactive
- Potency [10]: inactive
- Potency [14]: inactive
- Potency [15]: inactive

Compound: CC(=O)Nc1ccc(C(=O)CCl)cc1
- Potency [1]: inactive
- Potency [2]: inactive
- Potency [3]: inactive
- outcome [4]: inactive
- outcome [5]: inactive
- Potency [6]: inactive
- Potency [7]: inactive
- Potency [8]: inactive
- Potency [9]: inactive
- Potency [10]: inactive
- Potency [11]: inactive and 1.72 µM (active)
- Potency [12]: 1930 nM (active)
- Potency [13]: 1.72 µM (active)
- Potency [14]: inactive
- Potency [16]: inactive
- outcome [17]: inactive
- Potency [18]: inactive

Compound: CNCCC(Oc1ccc(C(F)(F)F)cc1)c1ccccc1 (stereo not drawn)
- Potency [1]: inactive
- Potency [2]: inactive
- Potency [3]: inactive
- outcome [4]: inactive
- outcome [5]: inactive
- Potency [6]: inactive
- Potency [7]: inactive
- Potency [8]: inactive
- Potency [9]: inactive
- Potency [10]: inactive
- Potency [11]: 5.31 µM (active) and 9.56 µM (active)
- Potency [12]: 6.68 µM (active) and 6.03 µM (active)
- Potency [13]: 6.68 µM (active) and 8.52 µM (active)
- Potency [14]: 48.4 µM (active)
- Potency [15]: 27.8 µM (active) and 53.8 µM (active)

Compound: O=C(O)c1cc(Cl)cc(Cl)c1
- Potency [1]: inactive
- Potency [2]: inactive
- Potency [3]: inactive
- outcome [4]: inactive
- outcome [5]: inactive
- Potency [6]: inactive
- Potency [7]: inactive
- Potency [8]: inactive
- Potency [9]: inactive
- Potency [10]: inactive
- Potency [11]: inactive
- Potency [12]: inactive
- Potency [13]: inactive
- Potency [14]: inactive
- Potency [15]: inactive

Compound: NNCCc1ccccc1
- Potency [1]: inactive
- Potency [2]: inactive
- Potency [3]: inactive
- outcome [4]: inactive
- outcome [5]: inactive
- Potency [6]: inactive
- Potency [7]: inactive
- Potency [8]: inactive
- Potency [9]: inactive
- Potency [19]: inactive
- Potency [10]: inactive
- Potency [11]: inactive
- Potency [12]: inactive
- Potency [13]: inactive
- Potency [14]: inactive
- Potency [15]: inactive

Compound: COc1ccc(Cc2cnc(N)nc2N)cc1OC
- Potency [1]: inactive
- Potency [2]: inactive
- Potency [3]: inactive
- outcome [4]: inactive
- outcome [5]: inactive
- Potency [6]: inactive
- Potency [7]: inactive
- Potency [8]: inactive
- Potency [9]: inactive
- Potency [10]: inactive
- Potency [14]: inactive
- Potency [20]: inactive
- Potency [16]: inactive
- outcome [17]: inactive
- Potency [15]: inactive
- Potency [18]: inactive

Compound: CC1=CC(=O)c2ccccc2C1=O
- Potency [1]: inactive
- Potency [2]: inactive
- Potency [3]: inactive
- outcome [4]: inactive
- outcome [5]: inactive
- Potency [6]: inactive
- Potency [7]: inactive
- Potency [8]: inactive
- Potency [9]: inactive
- Potency [11]: 21.1 µM (active) and 13.7 µM (active)
- Potency [12]: 23.7 µM (active) and 12.2 µM (active)
- Potency [13]: 26.6 µM (active) and 15.4 µM (active)
- Potency [14]: inactive and 21.9 µM (active)
- Potency [20]: inactive
- outcome [17]: inactive
- Potency [18]: inactive and 30.6 µM (active)

Compound: O=C(O)c1cn(-c2ccc(F)cc2)c2cc(N3CCNCC3)c(F)cc2c1=O
- Potency [1]: inactive
- Potency [2]: inactive
- Potency [3]: inactive
- outcome [4]: inactive
- outcome [5]: inactive
- Potency [6]: inactive
- Potency [7]: inactive
- Potency [8]: inactive
- Potency [9]: inactive
- Potency [19]: inactive
- Potency [10]: inactive
- Potency [12]: inactive
- Potency [14]: inactive
- Potency [15]: inactive

Compound: COC(=O)c1cccc(C(=O)OC)c1
- Potency [1]: inactive
- Potency [2]: inactive
- Potency [3]: inactive
- outcome [4]: inactive
- outcome [5]: inactive
- Potency [6]: inactive
- Potency [7]: inactive
- Potency [8]: inactive
- Potency [10]: inactive
- Potency [11]: inactive
- Potency [12]: inactive
- Potency [13]: inactive
- Potency [14]: inactive
- Potency [20]: inactive
- Potency [16]: inactive
- outcome [17]: inactive
- Potency [15]: inactive
- Potency [18]: inactive
